Measles CPE: compounds protecting cells from measles virus cytopathic effect, primary screen, measles RdRp inhibitor project, single point, MLSMR library, absorbance | protection (pct of control), % at 4 µM | AID 841, 2007 | 140,000 tested, 1.5% active | Measles virus-infected cells, CPE protection; in the data active = protection mostly above about 24%, no sharp cut-off; inactive = mostly below about 26%
CYP2C9 inhib: blockers of cytochrome P450 2C9 activity – biochemical, luminescence, ADME assay, primary screen; CYP2C9 Supersomes, luciferin-H conversion; inhibition, % at 5 µM; 96,000 tested, 20% active; AID 777, 2007;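 active = blocking of liver enzyme CYP2C9 beyond about 50% at 5 µM, limit read from the data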
Target sequence (P11712 whole entry, looked up): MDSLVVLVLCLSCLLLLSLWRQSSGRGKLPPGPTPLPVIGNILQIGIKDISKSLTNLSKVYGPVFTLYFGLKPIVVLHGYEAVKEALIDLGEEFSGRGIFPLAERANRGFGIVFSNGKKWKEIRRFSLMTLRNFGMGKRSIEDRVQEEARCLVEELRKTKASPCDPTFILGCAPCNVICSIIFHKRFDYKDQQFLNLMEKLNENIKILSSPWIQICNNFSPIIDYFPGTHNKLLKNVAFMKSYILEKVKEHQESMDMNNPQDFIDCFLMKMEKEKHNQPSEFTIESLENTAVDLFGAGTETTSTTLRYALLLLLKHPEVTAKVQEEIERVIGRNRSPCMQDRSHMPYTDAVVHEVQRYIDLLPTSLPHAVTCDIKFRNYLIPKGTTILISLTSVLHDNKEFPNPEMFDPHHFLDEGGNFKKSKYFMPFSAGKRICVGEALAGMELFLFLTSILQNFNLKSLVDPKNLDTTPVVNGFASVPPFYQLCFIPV
CYP2C19 inhib: blockers of cytochrome P450 2C19 activity – biochemical, luminescence, ADME assay, primary screen; CYP2C19 Supersomes, luciferin-H EGE luminescence, 30 min; inhibition, % at 5 µM; 96,000 tested, 21% active;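 active = CYP2C19 inhibition above a set limit at 5 µM in the primary screen, cut at about 50% in these data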
CYP2C19 activ: human CYP2C19 activators, primary screen, biochemical, luminescence; Cytochrome P450 2C19 (Homo sapiens), P33261; recombinant CYP2C19, luciferin-H EGE luminescence; active compounds read high; 0 = fully inhibited enzyme, 1 = untreated enzyme; activation factor at 5 µM; 96,000 tested, under 10 active; AID 1025, 2008;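 active = activation factor of at least 2 at 5 µM in the primary screen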
CYP2C9 act: human CYP2C9 activators, primary screen, biochemical, luminescence; Cytochrome P450 2C9 (Homo sapiens), P11712; recombinant CYP2C9, luciferin-H conversion; active compounds read high; factor 1 = untreated enzyme, 0 = blocked; 96,000 tested, 1.4% active; activation factor at 5 µM;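 active = activation factor of 2 or more for CYP2C9 at a 5 µM dose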
Numbers stand for hits; i = inactive; nt = not tested or not shown. Rows were chosen to be rich in hits. Some 22% of all compounds tested hit in one or more screens of this group.

SMILES	Measles CPE	CYP2C9 inhib	CYP2C19 inhib	CYP2C19 activ	CYP2C9 act
O=C(c1ccccc1)N1CCN2C(=O)c3ccccc3C12c1ccc(Cl)cc1 (centres undefined)	i	i	63	i	i
COc1ccc(OC)c(S(=O)(=O)Nc2ccc(OCC(=O)O)cc2)c1	i	i	i	i	i
CCN(CC)c1ccc(NC(=O)Nc2ccccc2C(F)(F)F)cc1	i	i	i	i	i
O=C(Nc1nc(-c2ccco2)c(-c2ccco2)s1)C1CC(=O)N(c2ccc3c(c2)OCCO3)C1 (centres undefined)	i	93.7	71.1	i	i
O=C(NCCCN1CCc2ccccc2C1)Nc1ccc(Cl)cc1	i	i	i	i	i
CC1CCCCN1C(=O)CSc1nnc(-c2ccc(Cl)s2)o1 (centres undefined)	i	56	95	i	i
COc1cc2c(C)nc3onc(-c4ccccc4)c3c2cc1OC	i	77.4	54.5	i	i
CCOC(=O)CSc1nc2c(c(=O)n(C)c(=O)n2C)n1CCCc1ccccc1	i	73	57	i	i
Cc1ccc(S(=O)(=O)c2c(C)cc(C)nc2Cl)c(C)c1	i	i	100	i	i
O=S(=O)(c1ccc(OCC(O)CN2CCN(c3ccccc3O)CC2)cc1)N1CCOCC1 (centres undefined)	i	54	i	i	i
COc1ccc(C(=O)Nc2cccc(-c3nc4ncccc4o3)c2C)cc1	i	64.5	i	i	i
Cc1c(C2N3CC4(C)CN2CC(C)(C3)C4=O)c2ccccc2n1C (centres undefined)	i	i	i	i	i
CC(=O)c1cc(C)ccc1OC(=O)c1ccco1	i	i	i	i	i
N#CCCN(C1CCCCC1)S(=O)(=O)CCOc1ccccc1	i	i	i	i	i
COc1ccc(/C=N/NC(=O)CCn2c3ccccc3c3ccccc32)cc1O	i	96.9	94.4	i	i
O=C(Nc1ccccc1C(=O)N1CCCC1)c1cccc(S(=O)(=O)N2CCCCCC2)c1	i	80.2	54.2	i	i
COC(=O)c1cc2ccsc2n1CC(=O)N(C)C1CCCCC1	i	i	i	i	i
Cc1ccc(S(=O)(=O)Cn2nnnc2CN2CCCC3(CCCCC3)C2)cc1	i	83.0	93.2	i	i
CCOC(=O)C1C(=O)OC(C)(C)C1C(C)C(=O)c1ccc(OC)cc1 (centres undefined)	i	i	i	i	i
CC(C)Oc1ccc(C(=O)/C(=C\c2cccs2)c2nc3ccccc3o2)cc1	i	nt	nt	nt	nt
Brc1ccc(OCc2nnc(SCC3CCCCC3)o2)cc1	i	nt	nt	nt	nt
CC(C)(C)C(=O)[C@@H]1[C@@H]2C(=O)N(c3ccc4c(c3)OCCO4)C(=O)[C@@H]2C2c3ccccc3C=CN21 (some centres undefined)	i	56.7	57.2	i	i
COC(=O)c1nn(-c2ccccc2)nc1-c1nn(-c2ccccc2)nc1C(=O)OC	i	86	61	i	i
O=C(c1ccc(CN2CCOCC2)cc1)N1CCN(c2cccc(Cl)c2)CC1	i	i	i	i	i
Cc1cc(C)cc(OCC(=O)Nc2ccccc2C(=O)NCc2ccco2)c1	i	80.0	91.4	i	i
SMILES	Measles CPE	CYP2C9 inhib	CYP2C19 inhib	CYP2C19 activ	CYP2C9 act
CCOC(=O)c1cc(C)n(-c2ccc(OC)c(OC)c2)c1C	i	63.4	87.5	i	i
CCOc1ccc(S(=O)(=O)N(CC(=O)N/N=C/c2ccc(-c3ccc([N+](=O)[O-])cc3)o2)c2ccccc2)cc1	i	62.0	i	i	i
CC1=C(C(=O)N2CCCCC2)C(c2cccs2)C2=C(CCCC2=O)N1 (centres undefined)	i	i	i	i	i
Cc1ccc(C(=O)NCC(C)(C)N2CCOCC2)s1	i	i	55	i	i
O=C(NCC1CCCO1)c1ccc(N2CCCCC2)nc1 (centres undefined)	i	i	i	i	i
O=C(Oc1ccccc1)N1CCN(c2ccc(F)cc2)CC1	i	i	85	i	i
O=C(Nc1ncc(Cc2ccccc2Cl)s1)C1CCCO1 (centres undefined)	i	nt	nt	nt	nt
CCOc1ccc(NC(=O)N2CCC(n3c(=O)[nH]c4ccccc43)CC2)cc1	i	66	i	i	i
Cc1nn(Cc2ccccc2Cl)c(C)c1NC(=O)c1ccn(C)n1	i	nt	nt	nt	nt
O=C(Cn1c(=O)oc2ccccc21)NCc1ccco1	i	i	i	i	i
CC1=CC2CC1C1C(=O)N(c3ccc(S(=O)(=O)Nc4nc(C)cc(C)n4)cc3)C(=O)C21 (centres undefined)	i	nt	nt	nt	nt
CCCCCCC1CCC(C(=O)Nn2c(C)nc3ccccc3c2=O)CC1 (centres undefined)	i	91	i	i	i
c1ccc2cc(CSCc3nc4ccccc4[nH]3)ccc2c1	i	nt	nt	nt	nt
CCCCN1CC2([N+](=O)[O-])C=CC(=O)C([N+](=O)[O-])(C1)C2CC(=O)c1ccccc1 (centres undefined)	i	nt	nt	nt	nt
C=CCn1c(Cc2cccs2)nnc1SCC(=O)Nc1ccc(C(=O)OCC)cc1	i	i	i	i	i
O=C1c2ccccc2NC(c2cccc(F)c2)N1Cc1ccco1 (centres undefined)	i	96	92	i	i
COCCCNC(=O)COc1ccc(Cl)c(C)c1	i	i	84	i	i
CCCC(c1nnnn1CCOC)N1CCN(c2cccc(OC)c2)CC1 (centres undefined)	i	i	i	i	i
Cc1ccc(-c2cc(C(F)F)nc(N3CCC(C)CC3)n2)cc1	i	54.7	i	i	i
CC(Sc1nc(-c2ccccc2)cc(C(F)(F)F)n1)C(=O)N1CCC(C(N)=O)CC1 (centres undefined)	i	nt	nt	nt	nt
Cc1ccc(-c2nc(N)sc2CC(=O)OCC(=O)NCC2CCCO2)cc1 (centres undefined)	i	nt	nt	nt	nt
CCOC(=O)c1c(N)nn(C(=O)C(C)C)c1-c1ccccc1	i	i	69	i	i
CC(C)(C)c1ccc(S(=O)(=O)Nc2cccc(C3OCCCO3)c2)cc1	i	nt	nt	nt	nt
Cc1ccc(-c2nnn(CC(=O)N3CCN(c4nc5ccccc5s4)CC3)n2)cc1	i	i	i	i	i
O=c1c2ccccc2ncn1Cc1nc2ccccc2s1	i	77	82	i	i
